Measurements: PubChem BioAssay (NCATS)
“And” between values parts separate entries of the source, which are not always exact repeats. Identical values can stand only once. Results filed as inconclusive are left out. The source made the active and inactive calls. Unless noted, calls follow the shape of the dose curve; as a rule, active = well fitted curve in either direction with a large enough effect (not every such curve was filed as active); inconclusive = small, poorly fitted or top-dose-only effect, or another doubt; inactive = flat fitted curve, though single readings scatter.

Experiments:
[1] = AP1 Signaling Pathway (AID 357); settings: ME-180 AP-1-bla reporter, EGF-induced, beta-lactamase ratio, 5 h; also: % is scaled to controls: 0 for no effect and ±100 for the full control effect
In short: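 ME-180 cells with beta-lactamase reporter under AP-1 response element, stimulated with EC50 EGF; compounds tested in titration series, 5 h at 37 °C. CCF4 substrate added 2.5 h at room temperature; 460/530 nm emission ratio gave %activity and AC50.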

[2] = biological target: Cytochrome P450 1A2 (Homo sapiens) (UniProt P05177); assay: p450-cyp1a2 (AID 410; calls by dose curve; also: potency is read from the fitted curve at half-maximal effect;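 as to activity change, negative = inhibition: -100% = full effect of reference inhibitor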); settings: recombinant CYP1A2, luciferin-ME demethylation, luminescence; series mostly up to 25.6 µM
In short: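 Inhibition was calculated relative to 57 uM furafylline (full inhibition). The reaction used human CYP1A2 at 20nM with Luciferin-ME at its Km, 100uM, driven by an NADPH-regenerating system for 60 min at room temperature.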

[3] = NFAT Signaling Pathway (AID 444); settings: Jurkat NFAT-bla M1, carbachol, beta-lactamase ratio, 5 h;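 also: carbachol stimulus at about its EC50 of 1 µM final; % is scaled to controls: 0 for no effect and ±100 for the full control effect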
In short: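 Jurkat cells with NFAT-driven β-lactamase reporter and co-expressed M1 receptor, stimulated with carbachol (final 1 uM, ~EC50), compound titration, 5 h at 37 °C. CCF4 loaded 1 h at RT; 460/530 nm ratio gave %activity and AC50.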

[4] = Stat Signaling Pathway (AID 446); settings: ME-180 SIE beta-lactamase reporter, IL-6 stimulated, 5 h;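 also: ME-180 cervical cancer cells given 40 pM IL-6 alongside compound; SIE-controlled beta-lactamase reporter measured as 460/530 nm FRET emission ratio; % is scaled to controls: 0 for no effect and ±100 for the full control effect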
In short: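 ME-180 SIE-bla cells; overnight plating; cpd + IL-6 40 pM, 5 h, 37 C; LiveBLAzer 2.5 h RT; 460/530 nm emission ratio. Normalized to 300 pM IL-6 and 125 nM JAK inhibitor controls.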

[5] = biological target: Glucocorticoid receptor (Homo sapiens) (UniProt P04150); assay: GR-GFP Redistribution (AID 450;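 active = compounds whose dose series gives a full or clear partial fitted curve of increased nuclear translocation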; also: potency is read from the fitted curve at half-maximal effect); settings: U2OS GR-GFP nuclear translocation, laser cytometry, 2 h
[6] = biological target: Glucocorticoid receptor (Homo sapiens) (UniProt P04150); assay: GR-EFC Redistribution (AID 451; calls by dose curve; also: potency is read from the fitted curve at half-maximal effect); settings: CHO-K1 GR-EFC translocation, beta-gal luminescence, 2 h
In short: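 CHO-K1 cells expressing nuclear EA and GR-ED fragments of b-gal; compounds titrated up to 46 uM final, 2 h at 37 C. GR nuclear translocation read as complemented b-gal luminescence after 1 h RT detection.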

[7] = Cell Viability - BJ (AID 421; calls by dose curve;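 also: potency is read from the fitted curve at half-maximal effect; cells exposed to compound for 40 hours at 37 °C before readout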); settings: BJ fibroblast viability, qHTS
In short: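 Luminescent ATP signal (CellTiter-Glo, 20 min at room temperature) served as the read-out of viable BJ cells after 40 hours of compound treatment. Responses were scaled between DMSO and 100 uM tamoxifen, and AC50 values were obtained by Hill modeling.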

[8] = Cell Viability - Jurkat (AID 426;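 active = dose-dependent loss of cell ATP signal giving a full or clear fitted curve, ranked by lower potency value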; also: potency is read from the fitted curve at half-maximal effect); settings: qHTS
In short: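 Seed 5000 Jurkat E6-1 cells/well; add compound; incubate 40 hr at 37 °C; add CellTiter-Glo; wait 20 min at room temperature; read luminescence. Fit concentration-response with Hill equation for AC50.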

[9] = Cell Viability - Hek293 (AID 427;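 active = compounds whose dose-response curve shows a full or clear partial loss of cell viability, called from curve shape rather than a numeric limit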;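 also: potency is read from the fitted curve at half-maximal effect; cells exposed to compound for 40 hours at 37 °C before reading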); settings: qHTS
In short: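 Luminescent ATP read-out (CellTiter-Glo, 20 min RT) after 40 hr compound exposure at 37 °C in complete medium. Signal normalized to DMSO (basal) and 100 uM tamoxifen (100% inhibition); concentration-response fitted with the standard Hill equation to give AC50.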

[10] = Cell Viability - HepG2 (AID 433; calls by dose curve;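 also: potency is read from the fitted curve at half-maximal effect; potency for ATP loss meaning cytotoxicity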); settings: qHTS
In short: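 In this qHTS format, a 40 h, 37 °C compound incubation of HepG2 cells in complete medium precedes a 20 min CellTiter-Glo step at room temperature. Tamoxifen and doxorubicin serve as positive controls; Hill-equation fits yield AC50.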

[11] = Cell Viability - MRC5 (AID 434; calls by dose curve;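 also: potency is read from the fitted curve at half-maximal effect; potency reflects cytotoxicity seen as loss of intracellular ATP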); settings: MRC5 lung fibroblast viability, qHTS
In short: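 MRC5 normal human lung fibroblasts, 1500 cells/well, exposed to compound for 40 hr at 37 C. Cellular ATP was read by CellTiter-Glo luminescence; data normalized to DMSO and 100 uM tamoxifen, with AC50 from Hill fits.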

[12] = Cell Viability - SK-N-SH (AID 435; calls by dose curve;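 also: potency is read from the fitted curve at half-maximal effect; compound exposure lasted 40 h at 37 °C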); settings: SK-N-SH neuroblastoma cell viability qHTS
In short: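 Human neuroblastoma line, 40 h exposure at 37 °C, ATP quantified via luciferase luminescence; DMSO and 100 uM tamoxifen define 0 and 100% inhibition for AC50 fitting.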

[13] = biological target: Mitogen-activated protein kinase 10 (Mus musculus) (UniProt Q61831); assay: JNK3 AlphaScreen Assay (AID 530); settings: JNK3 lysate, c-Jun phosphorylation; series mostly up to 57.1 µM;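 also: kinase came from lysate of stimulated human HepG2 cells; signal reports phosphorylation of biotinylated GST-cJun 1-79 at Ser73 with 10 µM ATP; % is scaled to controls: 0 for no effect and ±100 for the full control effect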
In short: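 qHTS format: compounds tested as titrations against IL-1beta/TNF-alpha-activated HepG2 lysate JNK3 with biotin-GST-cJun substrate and 10 uM ATP at room temperature. Loss of anti-phospho-cJun AlphaScreen signal indicates inhibition.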

[14] = Cell Viability - N2a (AID 540; active = well fitted curve in the direction sought with a large enough effect; an effect the other way counts as inactive or inconclusive;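 also: plate controls were DMSO alone for no effect and tamoxifen control for full effect; nearly all actives have a fitted effect of over 45% in size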); settings: N2a mouse neuroblastoma cell viability; activity change, negative = cytotoxicity: at 92.2 µM (top of the series)
In short: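 First, 1500 N2a cells per well incubate 5 hr at 37 °C; next, compounds are added and incubated 40 hr at 37 °C; finally CellTiter-Glo is added and luminescence read after 20 min, with AC50 derived by Hill modeling.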

[15] = Cell Viability - NIH 3T3 (AID 541; active = well fitted curve in the direction sought with a large enough effect; an effect the other way counts as inactive or inconclusive;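 also: plate controls were DMSO alone for no effect and tamoxifen positive control for full effect; nearly all actives have a fitted effect of over 25% in size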); settings: NIH 3T3 cell viability, qHTS; activity change, negative = cytotoxicity: at 92.2 µM (top of the series)
In short: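 AC50 values reflect concentration-dependent loss of intracellular ATP in NIH 3T3 cells after 40 hr treatment in complete culture medium, quantified by luciferase-based luminescence.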

[16] = Cell Viability - HUV-EC-C (AID 542; active = well fitted curve in the direction sought with a large enough effect; an effect the other way counts as inactive or inconclusive; also: % is scaled to controls: 0 for no effect and ±100 for the full control effect; nearly all actives have a fitted effect of over 35% in size); settings: HUV-EC-C endothelial cell viability, qHTS; series mostly up to 92.2 µM
In short: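 Decrease in cellular ATP, quantified by luciferase luminescence, reflects toxicity in normal human vascular endothelial HUV-EC-C cells given compound for 40 hr in complete culture medium. Values are AC50s from concentration-response curves.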

[17] = Cell Viability - H-4-II-E (AID 543; active = well fitted curve in the direction sought with a large enough effect; an effect the other way counts as inactive or inconclusive; also: % is scaled to controls: 0 for no effect and ±100 for the full control effect; nearly all actives have a fitted effect of over 35% in size); settings: H-4-II-E rat hepatoma viability; series mostly up to 92.2 µM
In short: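 Here, cytotoxicity is measured in the rat hepatoma line H-4-II-E as loss of intracellular ATP after 40 hr compound treatment, detected by luciferase luminescence.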

[18] = Cell Viability - SH-SY5Y (AID 544; active = well fitted curve in the direction sought with a large enough effect; an effect the other way counts as inactive or inconclusive;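 also: 0% = DMSO alone and -100% = 100 µM tamoxifen; nearly all actives have a fitted effect of over 55% in size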); settings: SH-SY5Y neuroblastoma cell viability; series mostly up to 92.2 µM
In short: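 Cytotoxicity is scored as a concentration-dependent fall in intracellular ATP in human SH-SY5Y cells treated 40 hr in complete culture medium. Potency is expressed as AC50 from a Hill equation fit.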

[19] = Cell Viability - Renal Proximal Tubule (AID 545; active = well fitted curve in the direction sought with a large enough effect; an effect the other way counts as inactive or inconclusive;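 also: 0% = DMSO only and -100% = 100 µM tamoxifen; nearly all actives have a fitted effect of over 40% in size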); settings: renal proximal tubule cells viability, primary cells of rat origin; series mostly up to 91.7 µM
In short: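 In this qHTS format, normal rat kidney-derived proximal tubule cells in complete culture medium receive compound titrations, then sit 40 hours at 37 °C before luciferase-based ATP quantitation; potency is reported as AC50 from concentration-response curves.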

Chain of Cytochrome P450 1A2 (Homo sapiens) (P05177 whole entry, looked up): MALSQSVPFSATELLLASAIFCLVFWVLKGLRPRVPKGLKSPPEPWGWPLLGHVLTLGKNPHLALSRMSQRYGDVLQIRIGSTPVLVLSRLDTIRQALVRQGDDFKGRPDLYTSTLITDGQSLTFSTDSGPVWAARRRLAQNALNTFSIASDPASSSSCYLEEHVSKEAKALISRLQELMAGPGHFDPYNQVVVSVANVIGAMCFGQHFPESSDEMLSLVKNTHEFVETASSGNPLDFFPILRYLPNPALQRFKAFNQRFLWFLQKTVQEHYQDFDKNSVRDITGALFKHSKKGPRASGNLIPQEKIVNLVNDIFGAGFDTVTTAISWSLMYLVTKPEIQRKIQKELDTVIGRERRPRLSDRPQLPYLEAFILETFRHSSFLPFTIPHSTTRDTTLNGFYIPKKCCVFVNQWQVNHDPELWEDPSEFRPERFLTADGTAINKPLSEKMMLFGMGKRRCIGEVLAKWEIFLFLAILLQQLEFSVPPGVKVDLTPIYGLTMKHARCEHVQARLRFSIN
Chain of Glucocorticoid receptor (Homo sapiens) (P04150 whole entry, looked up, the tested form may be a part): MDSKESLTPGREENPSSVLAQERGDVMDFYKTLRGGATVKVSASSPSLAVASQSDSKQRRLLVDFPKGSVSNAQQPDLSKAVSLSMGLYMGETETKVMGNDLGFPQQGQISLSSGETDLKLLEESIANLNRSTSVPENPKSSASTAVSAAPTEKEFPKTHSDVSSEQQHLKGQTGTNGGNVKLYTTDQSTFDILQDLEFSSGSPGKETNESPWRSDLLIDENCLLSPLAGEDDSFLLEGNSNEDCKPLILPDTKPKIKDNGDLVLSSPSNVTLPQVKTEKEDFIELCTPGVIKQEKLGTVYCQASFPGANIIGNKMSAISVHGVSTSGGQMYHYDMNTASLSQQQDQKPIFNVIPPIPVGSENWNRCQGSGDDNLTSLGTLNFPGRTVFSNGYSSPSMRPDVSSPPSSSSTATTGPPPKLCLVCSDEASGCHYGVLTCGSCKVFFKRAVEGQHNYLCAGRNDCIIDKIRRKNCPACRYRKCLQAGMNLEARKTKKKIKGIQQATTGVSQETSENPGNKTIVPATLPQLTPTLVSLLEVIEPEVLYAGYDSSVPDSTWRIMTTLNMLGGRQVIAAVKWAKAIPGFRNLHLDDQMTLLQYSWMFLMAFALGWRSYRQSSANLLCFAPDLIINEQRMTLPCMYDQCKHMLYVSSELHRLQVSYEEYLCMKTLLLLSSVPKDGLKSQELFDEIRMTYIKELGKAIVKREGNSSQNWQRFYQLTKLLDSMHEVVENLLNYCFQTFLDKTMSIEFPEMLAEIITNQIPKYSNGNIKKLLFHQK

CCOc1ccc2ccccc2c1C(=O)N[C@@H]1C(=O)N2[C@@H]1SC(C)(C)[C@@H]2C(=O)O
inactive: activity change, negative = inhibition ([1]; at 17.2 µM (top of the series)) 0.437% | Potency [2] | activity change, negative = inhibition ([3]; at 17.2 µM (top of the series)) 1.54% | activity, negative = inhibition ([4]; at 17.2 µM (top of the series)) 2.51% | Potency [5] > 20.6 µM | Potency [6] > 20.6 µM

NC1CCN(c2cccc(Cl)n2)CC1
inactive: activity change, negative = inhibition ([1]; at 38 µM (top of the series)) 2.98% | activity change, negative = inhibition ([3]; at 38 µM (top of the series)) -6.65% | activity, negative = inhibition ([4]; at 38 µM (top of the series)) -14.3% | Potency [5] > 46 µM | Potency [6] > 46 µM
active: Potency [2] 20 µM and 15.8 µM

CCCCOC(=O)c1ccc(O)cc1
active: Potency [2] 0.0794 µM
inactive: activity change, negative = inhibition ([1]; at 17.2 µM (top of the series)) -21.4% | Potency [7] > 92 µM | Potency [8] > 92 µM | Potency [9] > 92 µM | Potency [10] > 92 µM | Potency [11] > 92 µM | Potency [12] > 92 µM | activity change, negative = inhibition ([3]; at 17.2 µM (top of the series)) -15% | activity, negative = inhibition ([4]; at 17.2 µM (top of the series)) -9.98% | Potency [5] > 20.6 µM | Potency [6] > 20.6 µM | Potency [13] | activity change, negative = cytotoxicity [14] 2.23% | Potency [15] | Potency [16] | Potency [17] | Potency [18] | Potency [19]

C=Cc1c(C)c2cc3[nH]c(cc4nc(cc5nc(cc1[nH]2)C(C)=C5CCC(=O)O)C(CCC(=O)O)=C4C)c(C)c3C=C
active: Potency [2] 6.31 µM
inactive: activity change, negative = inhibition ([1]; at 38 µM (top of the series)) -5.02% | activity change, negative = inhibition ([3]; at 38 µM (top of the series)) 10.7% | Potency [5] > 46 µM | Potency [6] > 46 µM

Nc1ccc(S(=O)(=O)NC(=O)c2ccccc2)cc1
inactive: activity change, negative = inhibition ([1]; at 17.2 µM (top of the series)) 13.8% and 7.16% | Potency [2] | activity change, negative = inhibition ([3]; at 17.2 µM (top of the series)) 7.31% and -26.1% | activity, negative = inhibition ([4]; at 17.2 µM (top of the series)) -0.201% and -5.16% | Potency [5] > 20.6 µM | Potency [6] > 20.6 µM

C[C@@H]1C[C@H]2[C@@H]3C[C@H](F)C4=CC(=O)C=C[C@]4(C)[C@@]3(F)[C@@H](O)C[C@]2(C)[C@@]1(O)C(=O)CO
inactive: activity change, negative = inhibition ([1]; at 17.2 µM (top of the series)) -11.1% | activity change, negative = inhibition ([3]; at 17.2 µM (top of the series)) -28.6% | activity, negative = inhibition ([4]; at 17.2 µM (top of the series)) -0.0687%

Cc1c(Cl)cccc1Nc1ccccc1C(=O)O
inactive: activity change, negative = inhibition ([1]; at 17.2 µM (top of the series)) -25.1% and -19.5% | activity change, negative = inhibition ([3]; at 17.2 µM (top of the series)) -35.5% | activity, negative = inhibition ([4]; at 17.2 µM (top of the series)) -15.1% and -25.4% | Potency [5] > 20.6 µM | Potency [6] > 20.6 µM
active: Potency [2] 3.16 µM
